# Measured values reported in the supplement of paper PMC8728848.
# Shown is part of a subset that was picked to be rich in the strongest signals.
# B1: CM2 (Cordyceps militaris) (protein)
# chain: MEIAEQNVGKSCAIVNLIPPKEGSNIWTAKQVTIARNLPPNRGTGRHQIDWSFGPVKVTGYVDTTNWEIGVTVSIMGIDLGTVYGNLRDGVVLNVDLFLAKGQVRFYLKNGNEVWVHLSVEIRFDGKFEGDYKIITV
# Assays:
# Test in all cases: glycan array binding signal (z-score within array); higher = stronger binding
# Conditions in all cases: glycan notation: IUPAC condensed, linker removed
# [1] = target: Neu5Ac(a2-3)Gal(b1-4)GlcNAc(b1-3)Gal(b1-4)GlcNAc(b1-3)GalNAc
# In short: (§1)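 Glycan array data were curated from 3228 arrays in the Consortium for Functional Glycomics database and kept only where the protein sequence was available. Glycan names were converted to IUPAC-condensed notation, and columns mapping to the same glycan were averaged. The binding signal is a within-array Z-score, averaged across arrays of the same protein sequence at different concentrations or buffers and across linkers. Negative Z-scores can be read as non-binding.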
# [2] = target: Neu5Ac(a2-3)Gal(b1-4)GlcNAc(b1-3)Gal(b1-4)GlcNAc(b1-6)[Gal(b1-3)]GalNAc
# In short: as §1
# [3] = target: Neu5Ac(a2-3)Gal(b1-4)GlcNAc(b1-6)[Gal(b1-3)]GalNAc
# In short: as §1
# [4] = target: Neu5Ac(a2-3)Gal(b1-4)[Fuc(a1-3)]GlcNAc(b1-3)Gal
# In short: as §1
# [5] = target: Neu5Ac(a2-3)[GalNAc(b1-4)]Gal(b1-4)GlcNAc(b1-3)GalNAc
# In short: as §1
# [6] = target: Neu5Ac(a2-6)Gal(b1-4)GlcNAc
# In short: as §1
# [7] = target: Neu5Ac(a2-6)Gal(b1-4)GlcNAc(b1-2)Man
# In short: as §1
# [8] = target: Neu5Ac(a2-6)Gal(b1-4)GlcNAc(b1-2)Man(a1-3)[Man(a1-6)]Man(b1-4)GlcNAc(b1-4)GlcNAc
# In short: as §1
# [9] = target: Neu5Ac(a2-6)Gal(b1-4)GlcNAc(b1-2)[Neu5Ac(a2-6)Gal(b1-4)GlcNAc(b1-6)]Man(a1-6)[Neu5Ac(a2-6)Gal(b1-4)GlcNAc(b1-2)Man(a1-3)][GlcNAc(b1-4)]Man(b1-4)GlcNAc(b1-4)GlcNAc
# In short: as §1
# [10] = target: Neu5Ac(a2-6)Gal(b1-4)GlcNAc(b1-6)[Gal(b1-3)GlcNAc(b1-3)]Gal(b1-4)Glc
# In short: as §1
# [11] = target: Neu5Ac(a2-6)Gal(b1-4)GlcNAc6S
# In short: as §1
# Neu5Ac(a2-6)GalNAc = target: Neu5Ac(a2-6)GalNAc
# In short: as §1
# [12] = target: Neu5Ac(a2-8)Neu5Ac(a2-3)Gal(b1-4)Glc
# In short: as §1
# [13] = target: Neu5Ac(a2-8)Neu5Ac(a2-8)Neu5Ac(a2-3)[Gal(b1-3)GalNAc(b1-4)]Gal(b1-4)Glc
# In short: as §1
# [14] = target: Neu5Ac(a2-8)Neu5Gc(a2-3)Gal(b1-4)GlcNAc
# In short: as §1
binder,measurement,setting,value
B1,glycan array binding signal (z-score),[1],3.11
same,glycan array binding signal (z-score),[2],-1.25
same,glycan array binding signal (z-score),[3],-0.406
same,glycan array binding signal (z-score),[4],0.036
same,glycan array binding signal (z-score),[5],0.919
same,glycan array binding signal (z-score),[6],-0.125
same,glycan array binding signal (z-score),[7],2.54
same,glycan array binding signal (z-score),[8],-0.907
same,glycan array binding signal (z-score),[9],-0.924
same,glycan array binding signal (z-score),[10],-1.25
same,glycan array binding signal (z-score),[11],-1.69
same,glycan array binding signal (z-score),Neu5Ac(a2-6)GalNAc,0.447
same,glycan array binding signal (z-score),[12],-0.496
same,glycan array binding signal (z-score),[13],-0.622
same,glycan array binding signal (z-score),[14],-1.52
